# USP30 block: inhibitors of human USP30 deubiquitinase; Q70CQ3; purified USP30, Ub-rhodamine cleavage fluorescence; inhibition, % at 25 µM; 47,000 tested, 5.3% active
# USP17 block: human USP17-like deubiquitinase inhibition | 47,000 tested, 6.5% active | AID 1645855 | A8MUK1 | inhibition, % at 50 µM | purified USP17, Ub-rhodamine cleavage fluorescence, 3 h
# USP7 inh: inhibitors of human USP7 deubiquitinase; Q93009; purified USP7, Ub-rhodamine cleavage fluorescence; inhibition, % at 20 µM; 47,000 tested, 0.3% active; AID 1645854
# Target sequence (Q93009 whole entry, looked up): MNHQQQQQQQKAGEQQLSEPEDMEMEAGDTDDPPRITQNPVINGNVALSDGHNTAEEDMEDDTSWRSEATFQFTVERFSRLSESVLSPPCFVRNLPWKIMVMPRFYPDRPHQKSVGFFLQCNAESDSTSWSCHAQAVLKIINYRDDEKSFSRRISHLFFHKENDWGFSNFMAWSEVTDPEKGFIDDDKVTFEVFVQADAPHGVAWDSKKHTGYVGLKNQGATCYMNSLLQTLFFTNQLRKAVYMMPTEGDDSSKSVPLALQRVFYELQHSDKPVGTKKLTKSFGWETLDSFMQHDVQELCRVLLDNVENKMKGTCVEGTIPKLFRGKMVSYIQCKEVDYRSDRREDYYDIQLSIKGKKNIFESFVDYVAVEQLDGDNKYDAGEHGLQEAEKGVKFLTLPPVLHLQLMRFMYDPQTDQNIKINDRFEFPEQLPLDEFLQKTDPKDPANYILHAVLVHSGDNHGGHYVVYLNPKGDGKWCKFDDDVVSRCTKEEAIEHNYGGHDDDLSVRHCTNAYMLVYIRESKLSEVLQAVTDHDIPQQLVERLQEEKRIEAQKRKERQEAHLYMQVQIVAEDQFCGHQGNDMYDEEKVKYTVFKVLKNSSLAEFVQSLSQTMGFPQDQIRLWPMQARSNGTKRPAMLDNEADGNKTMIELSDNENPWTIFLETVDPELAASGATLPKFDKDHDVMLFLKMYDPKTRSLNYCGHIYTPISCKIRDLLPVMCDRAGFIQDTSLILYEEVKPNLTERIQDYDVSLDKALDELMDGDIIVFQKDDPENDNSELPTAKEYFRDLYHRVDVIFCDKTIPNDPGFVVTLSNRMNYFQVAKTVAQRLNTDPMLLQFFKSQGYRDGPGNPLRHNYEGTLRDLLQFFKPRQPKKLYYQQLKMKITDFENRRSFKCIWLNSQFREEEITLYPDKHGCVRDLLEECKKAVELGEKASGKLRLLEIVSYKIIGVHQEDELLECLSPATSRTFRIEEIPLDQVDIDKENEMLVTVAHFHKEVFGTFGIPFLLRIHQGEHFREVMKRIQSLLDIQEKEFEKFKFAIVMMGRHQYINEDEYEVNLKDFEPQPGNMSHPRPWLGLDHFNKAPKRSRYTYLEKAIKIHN
# USP28 inh: human USP28 deubiquitinase inhibition; Q96RU2; purified USP28, Ub-rhodamine cleavage fluorescence, 30 min; inhibition, % at 25 µM; 47,000 tested, 3% active; AID 1645857
# USP8 block: human USP8 deubiquitinase inhibition; P40818; purified USP8, Ub-rhodamine cleavage fluorescence, 30 min; inhibition, % at 20 µM; 47,000 tested, 4.2% active
# USP10 inh: inhibitors of human USP10 deubiquitinase; AID 1645856; purified USP10, Ub-rhodamine fluorescence, 60 min; inhibition, % at 20 µM; 47,000 tested, 1.1% active; Q14694
# * marks the source's active call; other numbers are inactive results; x = no result given. A selection: hits, their analogues and other compounds. The true share with any hit is near 13%. Rule as the data show it: active = inhibition above about 30%; inactive = the rest.
SMILES,USP30 block,USP17 block,USP7 inh,USP28 inh,USP8 block,USP10 inh
CC1CCN(CCCNC(=O)c2cccc(N3CCCC3=O)c2)CC1,-10.1,0.5,-2.0,-14.4,1.4,-2.8
Cc1ccc(S(=O)(=O)Nc2ccc(Cl)cc2)cc1NC(=O)CC(=O)c1ccccc1,-1.6,37.9*,-4.8,6.8,50.9*,26.8
N#Cc1cccc(S(=O)(=O)c2c[nH]c3cc(Cl)ccc3c2=O)c1,-13.0,46.1*,5.1,1.4,56.8*,14.6
Cc1nn(-c2cc(N3CCOCC3)ncn2)c(C)c1CCC(=O)Nc1ccc(C(C)C)cc1,-6.7,65.1*,4.0,4.5,-151.0,-1.7
COc1cccc(-c2ccc(SCC(=O)Nc3ccc(F)c(F)c3)nn2)c1,24.3,14.2,2.0,7.8,31.5*,9.6
CC(C)c1ccc(-c2nnn(CC(=O)N3CCCCC3C)n2)cc1 (centres undefined),11.6,9.4,0.1,26.0,11.2,0.1
O=c1cc(-c2ccc(F)cc2)oc2ccc(F)cc12,-0.3,30.6*,4.5,-9.8,7.2,3.1
O=C(Nc1ccc2[nH]c(=O)[nH]c2c1)c1cc2c(=O)n3ccccc3nc2s1,-170.0,-14.8,1.3,-22.1,-57.5,-12.5
O=C(Cn1c(=O)n(-c2ccc(F)cc2)c(=O)c2oc3ccccc3c21)NC1CCCCC1,-5.6,17.2,6.5,6.3,40.7*,6.8
CC1(C(=O)NCc2ccccc2)Cn2c(cc3ccccc32)C(=O)N1Cc1ccccc1 (centres undefined),-0.2,50.2*,6.9,23.2,-161.6,15.5
O=C(Nc1ccccc1Cl)c1nn(C2CCS(=O)(=O)C2)c2c1CCCC2 (centres undefined),0.0,4.7,-17.0,-0.2,-14.3,1.7
CCC(C)NC(=O)c1ccc(Cn2c(SCc3ccc(C)cc3)nc3ccncc32)cc1 (centres undefined),-0.5,3.6,x,22.1,5.2,-1.3
O=C(c1ccc2noc(-c3ccc(F)cc3)c2c1)N1CCN(c2ccccc2F)CC1,-120.7,-37.4,-4.2,-5.8,-26.6,-5.1
Cc1ccc(-c2nn(-c3ccc(Cl)cc3)c3c2cnc2ccccc23)cc1,17.3,4.5,6.3,0.4,10.1,2.2
C[C@H](NC(=O)N1CCn2c1nc1ccccc12)C(=O)NCc1ccc(F)cc1,40.8*,34.3*,-6.6,2.9,-0.7,-3.6
O=C(Nc1ccc(N2CCCCC2)cc1)c1cccc(N2C(=O)CCS2(=O)=O)c1,-12.9,21.3,-6.2,0.6,43.3*,2.9
COc1ccccc1CNC(=O)c1ccc(CSc2nc3ccncc3n2Cc2ccccc2)cc1,55.7*,40.4*,1.0,30.6*,-9.6,-3.5
O=C(CN1C(=O)CCOc2ccccc21)N1CCN(c2cccc(C(F)(F)F)c2)CC1,-2.8,-15.3,-4.9,-8.4,-5.7,-0.1
O=C(c1n[nH]c2c1CCC2)N1C[C@H]2CC(OCc3ccccc3)C[C@H]2C1 (some centres undefined),-33.0,0.6,-11.8,-6.6,-5.9,-3.5
O=C(CCn1c(=O)c2ccccc2n(Cc2ccccc2F)c1=O)NCc1ccco1,-25.9,-3.4,-25.8,-12.7,7.8,38.7*
O=C(c1ccccc1)N1CC[C@@H]2CN(CC3CCOCC3)[C@@H]2C1,-15.0,x,-0.6,-4.3,4.1,-5.4
O=C(O)c1ccc(-c2cnn(-c3ccccc3)c2)nc1,-73.5,-25.5,-7.0,-7.6,-4.5,-0.3
COc1ccc(NC(=O)Cc2nc(-c3cccc(Cl)c3)no2)cc1,-29.3,-24.1,1.5,-20.9,-8.4,4.1
CC1Oc2ccccc2N(Cc2nc(-c3ccccc3)no2)C1=O (centres undefined),2.9,39.7*,1.1,6.8,-0.6,5.8
Cc1cccc(OCC(=O)Nc2ccc3nc(C)sc3c2)c1,-341.7,-37.2,1.1,-26.9,-14.8,-7.0
O=C(Cn1c(=O)n(Cc2ccc(F)cc2)c(=O)c2ncccc21)NCc1ccc(F)cc1,-56.3,x,-64.0,-8.4,43.6*,-1.4

# Assay outcomes: PubChem, Buhrlage Lab, Dana-Farber Cancer Institute and Novartis Institutes for BioMedical Research (Cambridge, Mass)
